{
  "source": "PubChem BioAssay AID2810",
  "about": "(NMMLSC, 2010)",
  "assay": "modulators of CD8 T cell-vesicle binding, confirmation, cherry-picked primary hits, two concentrations (AID 2810);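 also: lower values mean blocking of vesicle binding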;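 as to percent response (vesicle binding): ratio of mean FL2 vesicle stain of CD8+ cells to that row's control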",
  "conditions": "2C CD8+ T cell-vesicle binding, flow cytometry; for double positive events: CD8+/vesicle+ events",
  "key": {"[1]": {"conditions": "at 15.4 µM, stronger effect = lower value"}},
  "note": "Out of some 1,200 compounds screened, about 65 (5%) were called active.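 The calls were made as follows: active = at either tested dose, response and 90th-percentile vesicle-stain brightness of CD8 cells under set limits and under 9% cells vesicle-bound; inactive = the rest.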 Many of the other results were omitted from the sample, so actives are more common in it than they were.",
  "data": [
    {"smiles": "COc1ccc([C@H]2CC(=O)C=C(c3ccc(OC)nc3)C2)cc1", "values": [
      {"measurement": "double positive events", "setting": "at 7.7 µM", "result": 14.2, "unit": "%"},
      {"measurement": "double positive events", "setting": "[1]", "result": 9.6, "unit": "%"},
      {"measurement": "percent response (vesicle binding)", "setting": "[1]", "result": "212% (inactive)"},
      {"measurement": "percent response (vesicle binding)", "setting": "response, at 7.7 µM", "result": 129, "unit": "%"}
    ]},
    {"smiles": "C=CCNC(=O)c1c(Cl)nc(C)c([N+](=O)[O-])c1C", "values": [
      {"measurement": "double positive events", "setting": "at 7.7 µM", "result": 28.7, "unit": "%"},
      {"measurement": "double positive events", "setting": "[1]", "result": 11.5, "unit": "%"},
      {"measurement": "percent response (vesicle binding)", "setting": "[1]", "result": "144% (inactive)"},
      {"measurement": "percent response (vesicle binding)", "setting": "response, at 7.7 µM", "result": 122, "unit": "%"}
    ]},
    {"smiles": "CCCOc1ccc(N2C(=O)CC(N(O)c3ccccc3)C2=O)cc1", "note": "(stereo unspecified)", "values": [
      {"measurement": "double positive events", "setting": "at 7.7 µM", "result": 17.3, "unit": "%"},
      {"measurement": "double positive events", "setting": "[1]", "result": 14.6, "unit": "%"},
      {"measurement": "percent response (vesicle binding)", "setting": "[1]", "result": "158% (inactive)"},
      {"measurement": "percent response (vesicle binding)", "setting": "response, at 7.7 µM", "result": 254, "unit": "%"}
    ]},
    {"smiles": "Cc1cc(C)cc(NC(=O)C(=O)NCCCN2CCCC2=O)c1", "values": [
      {"measurement": "double positive events", "setting": "at 7.7 µM", "result": 10, "unit": "%"},
      {"measurement": "double positive events", "setting": "[1]", "result": 9.4, "unit": "%"},
      {"measurement": "percent response (vesicle binding)", "setting": "[1]", "result": "138% (inactive)"},
      {"measurement": "percent response (vesicle binding)", "setting": "response, at 7.7 µM", "result": 150, "unit": "%"}
    ]},
    {"smiles": "Cc1cccc(OCC(=O)NC(Cc2ccccc2)C(=O)O)c1", "note": "(stereo unspecified)", "values": [
      {"measurement": "double positive events", "setting": "at 7.7 µM", "result": 7.7, "unit": "%"},
      {"measurement": "double positive events", "setting": "[1]", "result": 11.5, "unit": "%"},
      {"measurement": "percent response (vesicle binding)", "setting": "[1]", "result": "295% (inactive)"},
      {"measurement": "percent response (vesicle binding)", "setting": "response, at 7.7 µM", "result": 136, "unit": "%"}
    ]},
    {"smiles": "COC(=O)CN1C(=S)N(C)C(=O)C1CC(=O)Nc1ccccc1", "note": "(stereo unspecified)", "values": [
      {"measurement": "double positive events", "setting": "at 7.7 µM", "result": 18.9, "unit": "%"},
      {"measurement": "double positive events", "setting": "[1]", "result": 12.8, "unit": "%"},
      {"measurement": "percent response (vesicle binding)", "setting": "[1]", "result": "120% (inactive)"},
      {"measurement": "percent response (vesicle binding)", "setting": "response, at 7.7 µM", "result": 896, "unit": "%"}
    ]},
    {"smiles": "O=C(COc1ccccc1)NNC(=O)c1ccc(Cl)cc1", "values": [
      {"measurement": "double positive events", "setting": "at 7.7 µM", "result": 27.8, "unit": "%"},
      {"measurement": "double positive events", "setting": "[1]", "result": 8, "unit": "%"},
      {"measurement": "percent response (vesicle binding)", "setting": "[1]", "result": "220% (inactive)"},
      {"measurement": "percent response (vesicle binding)", "setting": "response, at 7.7 µM", "result": 616, "unit": "%"}
    ]},
    {"smiles": "CC(C)(C)NC(=O)COc1ccc(CNCc2cccnc2)cc1", "values": [
      {"measurement": "double positive events", "setting": "at 7.7 µM", "result": 31, "unit": "%"},
      {"measurement": "double positive events", "setting": "[1]", "result": 21.6, "unit": "%"},
      {"measurement": "percent response (vesicle binding)", "setting": "[1]", "result": "446% (inactive)"},
      {"measurement": "percent response (vesicle binding)", "setting": "response, at 7.7 µM", "result": 334, "unit": "%"}
    ]},
    {"smiles": "OC[C@H]1O[C@@H](Oc2ccc3cc(Br)ccc3c2)[C@H](O)[C@@H](O)[C@H]1O", "values": [
      {"measurement": "double positive events", "setting": "at 7.7 µM", "result": 14.4, "unit": "%"},
      {"measurement": "double positive events", "setting": "[1]", "result": 27.5, "unit": "%"},
      {"measurement": "percent response (vesicle binding)", "setting": "[1]", "result": "389% (inactive)"},
      {"measurement": "percent response (vesicle binding)", "setting": "response, at 7.7 µM", "result": 493, "unit": "%"}
    ]},
    {"smiles": "Cc1c(NS(=O)(=O)CC23CCC(CC2=O)C3(C)C)c(=O)n(-c2ccccc2)n1C", "note": "(stereo unspecified)", "values": [
      {"measurement": "double positive events", "setting": "at 7.7 µM", "result": 14.2, "unit": "%"},
      {"measurement": "double positive events", "setting": "[1]", "result": 1.9, "unit": "%"},
      {"measurement": "percent response (vesicle binding)", "setting": "[1]", "result": "37.7% (active)"},
      {"measurement": "percent response (vesicle binding)", "setting": "response, at 7.7 µM", "result": 260, "unit": "%"}
    ]},
    {"smiles": "Cc1ccc(CONC(=O)c2cccc([N+](=O)[O-])c2)cc1", "values": [
      {"measurement": "double positive events", "setting": "at 7.7 µM", "result": 27.4, "unit": "%"},
      {"measurement": "double positive events", "setting": "[1]", "result": 16.3, "unit": "%"},
      {"measurement": "percent response (vesicle binding)", "setting": "[1]", "result": "328% (inactive)"},
      {"measurement": "percent response (vesicle binding)", "setting": "response, at 7.7 µM", "result": 576, "unit": "%"}
    ]},
    {"smiles": "CCOC(=O)c1sc(NC(=O)CSc2ncn[nH]2)c(C#N)c1C", "values": [
      {"measurement": "double positive events", "setting": "at 7.7 µM", "result": 36.7, "unit": "%"},
      {"measurement": "double positive events", "setting": "[1]", "result": 26.4, "unit": "%"},
      {"measurement": "percent response (vesicle binding)", "setting": "[1]", "result": "617% (inactive)"},
      {"measurement": "percent response (vesicle binding)", "setting": "response, at 7.7 µM", "result": 394, "unit": "%"}
    ]},
    {"smiles": "COc1ccc(CCCC(=O)NC(C)c2ccccc2)cc1", "note": "(stereo unspecified)", "values": [
      {"measurement": "double positive events", "setting": "at 7.7 µM", "result": 12.2, "unit": "%"},
      {"measurement": "double positive events", "setting": "[1]", "result": 15.2, "unit": "%"},
      {"measurement": "percent response (vesicle binding)", "setting": "[1]", "result": "93.8% (inactive)"},
      {"measurement": "percent response (vesicle binding)", "setting": "response, at 7.7 µM", "result": 104, "unit": "%"}
    ]},
    {"smiles": "Cc1cccc(C)c1OCc1nnc(NC(=O)CSc2ccc(Cl)cc2)s1", "values": [
      {"measurement": "double positive events", "setting": "at 7.7 µM", "result": 31.8, "unit": "%"},
      {"measurement": "double positive events", "setting": "[1]", "result": 24.4, "unit": "%"},
      {"measurement": "percent response (vesicle binding)", "setting": "[1]", "result": "211% (inactive)"},
      {"measurement": "percent response (vesicle binding)", "setting": "response, at 7.7 µM", "result": 221, "unit": "%"}
    ]},
    {"smiles": "C=CCN(c1ccc(Br)cc1C(=O)OC)S(C)(=O)=O", "values": [
      {"measurement": "double positive events", "setting": "at 7.7 µM", "result": 29.1, "unit": "%"},
      {"measurement": "double positive events", "setting": "[1]", "result": 2.3, "unit": "%"},
      {"measurement": "percent response (vesicle binding)", "setting": "[1]", "result": "35.1% (active)"},
      {"measurement": "percent response (vesicle binding)", "setting": "response, at 7.7 µM", "result": 465, "unit": "%"}
    ]},
    {"smiles": "Cn1c(SCC(=O)Nc2ccc3cn[nH]c3c2)nnc1-c1cccs1", "values": [
      {"measurement": "double positive events", "setting": "at 7.7 µM", "result": 12.5, "unit": "%"},
      {"measurement": "double positive events", "setting": "[1]", "result": 17.2, "unit": "%"},
      {"measurement": "percent response (vesicle binding)", "setting": "[1]", "result": "146% (inactive)"},
      {"measurement": "percent response (vesicle binding)", "setting": "response, at 7.7 µM", "result": 160, "unit": "%"}
    ]},
    {"smiles": "Cc1ccc(S(=O)(=O)c2c(N)n(NC(=O)c3ccccc3C)c3nc4ccccc4nc23)cc1", "values": [
      {"measurement": "double positive events", "setting": "at 7.7 µM", "result": 22.8, "unit": "%"},
      {"measurement": "double positive events", "setting": "[1]", "result": 1.1, "unit": "%"},
      {"measurement": "percent response (vesicle binding)", "setting": "[1]", "result": "26.2% (active)"},
      {"measurement": "percent response (vesicle binding)", "setting": "response, at 7.7 µM", "result": 248, "unit": "%"}
    ]},
    {"smiles": "COc1ccc(F)c(CN2CCC(n3nccc3NC(=O)C3CCOC3)CC2)c1", "note": "(stereo unspecified)", "values": [
      {"measurement": "double positive events", "setting": "at 7.7 µM", "result": 29.1, "unit": "%"},
      {"measurement": "double positive events", "setting": "[1]", "result": 10.9, "unit": "%"},
      {"measurement": "percent response (vesicle binding)", "setting": "[1]", "result": "235% (inactive)"},
      {"measurement": "percent response (vesicle binding)", "setting": "response, at 7.7 µM", "result": 538, "unit": "%"}
    ]},
    {"smiles": "CCCCNS(=O)(=O)c1ccc(OCC(=O)OC)cc1", "values": [
      {"measurement": "double positive events", "setting": "at 7.7 µM", "result": 14.8, "unit": "%"},
      {"measurement": "double positive events", "setting": "[1]", "result": 20, "unit": "%"},
      {"measurement": "percent response (vesicle binding)", "setting": "[1]", "result": "106% (inactive)"},
      {"measurement": "percent response (vesicle binding)", "setting": "response, at 7.7 µM", "result": 517, "unit": "%"}
    ]}
  ]
}
